From PubChem
Only a selection was taken, and hits are over-represented in it overall.
Methyltransferases: Primary Screen for Target Class Profiling of Small Molecule Inhibitors of Methyltransferases | 3.9% of 25,000 active | calls only at 40 µM | purified enzyme, MTase-Glo SAH luminescence; active compounds read low; call rule not given here
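Each enzyme was reacted with SAM and its substrate, with compounds tested once at 40 uM; SAH formed was read by MTase-Glo luminescence.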
* = called active by the depositor; i = inactive; + = active, no number; ! = not confirmed by another sample. % is set by controls: 0 for no effect and ±100 for the full control effect.

SMILES | Methyltransferases
COc1ccc(C2CC(=O)c3cc(-c4nc(-c5cccc([N+](=O)[O-])c5)cs4)c(=O)n(-c4ccccc4N)c3C2)cc1 (stereo not drawn) | +
CC(=O)O[C@@H]1[C@@H](O)[C@H](C)O[C@@H](O[C@H]2[C@@H]3C=CO[C@@H](O[C@@H]4O[C@H](CO)[C@@H](O)[C@H](O)[C@H]4O)[C@@H]3[C@@]3(CO)O[C@@H]23)[C@@H]1OC(=O)/C=C/c1ccccc1 | i
CN(CC(=O)NCCC1=CCCCC1)S(=O)(=O)c1ccc2[nH]c3c(c2c1)CCCC3 | i
CCCn1c(=O)c2cc(F)ccc2n2c(SCc3cccc(Cl)c3)nnc12 | i
COc1ccc(-n2c(=O)[nH]c3cccnc32)cc1OC | i
CCN1C(=O)c2cc(C(=O)NCCc3cccs3)nn2CC1(C)C(=O)NC1CCCC1 (stereo not drawn) | i
O=C(NCc1ccccc1)c1ccc2c(=O)n(-c3cccc(C(F)(F)F)c3)c(=S)[nH]c2c1 | i
CC(=O)Nc1c2n(c3ccccc13)CC(C)(C(=O)NC1CCCC1)N(CCC(C)C)C2=O (stereo not drawn) | i
CCCn1c(=O)c2ccc(C(=O)NC(C)CC)cc2n2c(=O)n(CC(=O)NC(C)(C)C)nc12 (stereo not drawn) | i
O=C(CCc1nnc2ccc(-c3ccc(Cl)cc3)nn12)N1CCC(Cc2ccccc2)CC1 | i
CCOC(=O)N1CCC(CN(Cc2ccc(Cl)cc2)Cc2ccc([N+](=O)[O-])s2)C1 (stereo not drawn) | +
Cc1ccc(Cn2c(=O)c3ccc(C(=O)NC4CCCC4)cc3n3c(=O)n(C)nc23)cc1 | i
CC(=O)Oc1ccc2c(=O)c(C3NC(C(=O)O)Cc4c3[nH]c3ccccc43)coc2c1 (stereo not drawn) | i
CCc1ccccc1S(=O)(=O)NCCn1c(CCc2ccccc2)nc2ccccc21 | i
C=CCOc1c(OC)ccc2c1CN(Cc1ccco1)C(=O)CCN2CC(O)COCc1ccco1 (stereo not drawn) | i
COc1ccc(CN2C(=O)c3cc(-c4cccs4)nn3CC2(C)C(=O)NC2CCCCC2)cc1 (stereo not drawn) | i
CC(C)Cn1c(=O)c2ccc(Cl)cc2n2c(SCC(=O)NC3CCCCC3)nnc12 | i
CC(C)OCCCNC(=O)C1c2c(n(C)c3ccccc23)SCC(=O)N1Cc1cccs1 (stereo not drawn) | i
CC(O)(CC(=O)O)CC(=O)OCc1ccc(O[C@@H]2O[C@H](CO)[C@@H](O)[C@H](O)[C@H]2O)cc1 (stereo partly drawn) | +
Cc1ccc(C)c(N2C(=O)c3cc4occc4n3CC2(C)C(=O)NC2CCCCC2)c1 (stereo not drawn) | i
COc1cc(N2CCC(O)CC2)ccc1Nc1cc(Nc2ccccc2S(=O)(=O)C(C)C)c2cc[nH]c2n1 | +
C=C1C(=O)O[C@H]2C1CCC(C)=C1C(=O)C=C(C)[C@@]12O (stereo partly drawn) | i
c1cc(NCCc2c[nH]c3ccccc23)cc(Nc2ccncc2)c1 | +
Cc1ccc(CNC(=O)c2sc(=S)n3c2[nH]c(=O)c2cc4c(cc23)OCO4)cc1 | i
Cc1c(Cl)cccc1N1C(=O)c2cc(-c3ccccc3)nn2CC1(C)C(=O)NCc1ccccc1 (stereo not drawn) | i
SMILES | Methyltransferases
Nc1nc(NCCNc2ncc(-n3ccnc3)c(-c3ccc(Cl)cc3Cl)n2)ccc1[N+](=O)[O-] | +
CC1CCN(C(=O)Cn2c(=O)oc3cc(S(=O)(=O)N4CC(C)CC(C)C4)ccc32)CC1 (stereo not drawn) | i
COc1cc(OC)cc(C(=O)Nc2ccc(Cl)c(-c3nc4ccc(N(C)C)cc4[nH]3)c2)c1 | +
CC(C)NC(=O)c1ccc2c(=O)n(C(C)C)c3nn(CC(=O)NC4CCCC4)c(=O)n3c2c1 | i
CCCCN1C(=O)c2cc(C(=O)Nc3ccccc3C)nn2CC1(C)C(=O)NC1CCCC1 (stereo not drawn) | i
NC(N)=NC(=O)c1nc(Cl)c(N2CCCCCC2)nc1N | i
CNCCC(c1cccs1)c1ccc(O)c2ccccc12 (stereo not drawn) | +
CCOc1ccc(NC(=O)N2Cc3c(sc4c3CCCC4)-n3cccc3C2c2cc(F)cc(F)c2)cc1 (stereo not drawn) | i
COc1ccccc1NC(=O)CSc1nnc2n(CC(C)C)c(=O)c3ccccc3n12 | i
CC(C)CCNC(=O)C1c2c(n(C)c3ccccc23)SCC(=O)N1Cc1ccc(Cl)cc1 (stereo not drawn) | i
COCc1nc(-c2ccc(OC3CN(C(=O)NCc4ccc(OC)cc4)C3)cc2)no1 | i
c1ccc2c(Nc3nnc(-c4ccncc4)s3)cccc2c1 | i
CCCNC(=O)C1CCc2ncc(-c3ccc(OC)cc3)n2C1 (stereo not drawn) | i
CC(C)OCCCN1C(=O)c2ccc(-c3ccco3)n2CC1(C)C(=O)NC1CCCC1 (stereo not drawn) | i
Cc1ccc(C(=O)O)c2c1N[C@H](c1cccc(Cl)c1)C1CC=CC21 (stereo partly drawn) | +
C[C@]12CC[C@@H]3c4ccc(OC(=O)c5ccccc5)cc4CC[C@H]3[C@@H]1CC[C@@H]2O | i
CC(=O)NC(Cc1ccccc1)C(=O)O (stereo not drawn) | i
C=Cc1ccc(Cn2nc3n(CC(C)C)c(=O)c4ccc(C(=O)NC(C)C)cc4n3c2=O)cc1 | i
COC(=O)CNC(=O)NCCc1ncc(C)n1C1CCCC1 | i
Cc1ccccc1CN1C(=O)c2cc3sccc3n2CC1(C)C(=O)NC1CCCCC1 (stereo not drawn) | i
CCN(CC)Cc1ccc2cc(COC(=O)Nc3ccc(C(=O)NO)cc3)ccc2c1 | +!
CCOC(=O)c1cc2n(n1)CC(C)(C(=O)NCCC(C)C)N(c1ccc(C)cc1)C2=O (stereo not drawn) | i
CC(C)CCNC(=O)C1(C)Cn2c(cc3ccccc32)C(=O)N1Cc1cccc(F)c1 (stereo not drawn) | i
Cc1ccc(NC(=O)CCc2nnc3n(Cc4ccccc4)c(=O)c4ccccc4n23)cc1C | i
CNC(=O)c1cc(Oc2ccc3nc(N[C@@H]4CCCC[C@H]4O)sc3c2)ccn1 | i
SMILES | Methyltransferases
COc1cc2c(Nc3cc(F)c(Cl)c(Cl)c3)ncnc2cc1OCC1CCCN(C)CCC1 | +
COc1ccccc1N1CCN(c2ncnc3n[nH]c(Br)c23)CC1 | +
CCC(C)NC(=O)c1ccc2c(=O)n(C)c3nnc(SCC(=O)Nc4cc(F)ccc4F)n3c2c1 (stereo not drawn) | i
CCc1ccc(N2C(=O)c3cc4sccc4n3CC2(C)C(=O)NC2CCCCC2C)cc1 (stereo not drawn) | i
CCCn1c(=O)c2ccc(C(=O)NC3CCCCC3)cc2n2c(=O)n(CC(=O)NC(C)C)nc12 | i
COc1ccc(-c2cccc(C(=O)NC3CCOCC3)c2)nn1 | i
COc1ccc(OC)c2c1cc1n2CC(C)(C(=O)NC2CCCC2)N(Cc2cccs2)C1=O (stereo not drawn) | i
CNC1CCC(N(Cc2cccc(-c3ccncc3)c2)C(=O)c2sc3ccccc3c2Cl)CC1 (stereo not drawn) | +
O=C(Nc1ccccc1-c1cn2c(CN3CCNCC3)csc2n1)c1cnc2ccccc2n1 | +!
Cc1cc2[nH]c(=O)[nH]c2cc1S(=O)(=O)NCCc1ccc(Cl)cc1 | i
Fc1cccc2c1NC(c1ccc(Cl)cc1)C1CC=CC21 (stereo not drawn) | i
Cc1noc2c(N3CCOCC3)cc(-c3cccnc3)nc12 | i
